Test results: ChEMBL document CHEMBL1157539, “Thousands of chemical starting points for antimalarial lead identification” (Nature, 2010)

tested on: Plasmodium falciparum; assay: GSK_TCMDC: Inhibition of Plasmodium falciparum 3D7 in whole red blood cells, using parasite LDH activity as an index of growth. Test compounds present at 2uM; assay type: functional

Compound	Inhibition
CCCNC(=O)C1CCN(C(c2ccccc2)c2ccc(Cl)c(Cl)c2)CC1 (configuration not stated)	90%
CCOc1cc(C(=O)NC2CCN(Cc3ccccc3)CC2)ccc1-c1nc2cc(Cl)ccc2[nH]1	100%
c1ccc(CNc2nc(NCCc3c[nH]cn3)nc(NCc3cccc4ccccc34)n2)cc1	91%
O=C(Cc1ccc(Cl)cc1)Nc1cc(Cl)ccc1Cn1cnc(N2CCNCC2)cc1=O.O=C(O)C(F)(F)F	97%
COc1ccc2nccc([C@@H](O)CN3CCC(NCc4cn5cc(F)ccc5n4)CC3)c2c1.O=C(O)C(=O)O	96%
CCNC(=O)Nc1ccc(N(C)c2ccnc(Nc3ccc(CS(C)(=O)=O)cc3)n2)cc1.Cl	100%
O=C(c1cc2c(s1)-c1cccc(Cl)c1SC2)N1CCN(c2ccncc2)CC1	94%
O=C(C=Cc1ccc(Cl)c(Cl)c1)NCCCCCN1CCC(CCCNS(=O)(=O)c2cccc(C(F)(F)F)c2)CC1	100%
O=C(Nc1ccc(Br)cc1)N(CCN1CCOCC1)CC(O)COCc1ccc(Cl)c(Cl)c1.O=C(O)C(F)(F)F (configuration not stated)	94%
Cc1cc(Br)cnc1CCCCNC1=NC(=O)CN1C	95%
c1cncc(CN2CCN(Cc3ccc(-c4ccc(-c5nc6ccccc6[nH]5)s4)cc3)CC2)c1	97%
CCN(CC)CCN(Cc1ccc(-c2ccc(C(F)(F)F)cc2)cc1)C(=O)Cn1c(CCc2cccc(F)c2F)nc(=O)c2ccc(C(F)(F)F)cc21.O=C(O)C(O)C(O)C(=O)O	99%
COc1cccc(C(=O)Nc2ccc(Nc3nc(C)cc(N(C)C)n3)cc2)c1OC	90%
CS(=O)(=O)c1ccc(CNCc2ccc(-c3ccc(-c4nc5cc(C(F)(F)F)ccc5[nH]4)s3)cc2)cc1.O=C(O)C(F)(F)F	100%
CCC(CC)N1CCN(CC(=O)Nc2ccc([N+](=O)[O-])cc2C(=O)Nc2cccc(OC)c2)CC1	100%
Br.CC(=O)Nc1nc(C)c(-c2csc(Nc3ccc(Cl)cc3)n2)s1	96%
COc1ccc(C2C(C(=O)Nc3ccc(C)c(F)c3)c3cc(OC)c(OC)cc3C(=O)N2C)cc1 (configuration not stated)	81%
CCOC(=O)c1cn(CC)c2cc(N3CCCCC3)c(F)cc2c1=O	97%
CC(CN1CCN(C)CC1)C(=O)Nc1ccc(-c2cccc(-c3nc4ccccc4[nH]3)c2)cc1 (configuration not stated)	94%

Compound	Inhibition
CCN(CC)CCCN(CCCN(CC)CC)c1cc(C)nc(Nc2ccc(Cl)cc2)n1.O=C(O)C(=O)O	100%
CN1CCN(c2ccc(Nc3ncc([N+](=O)[O-])c(Nc4ccccc4O)n3)cc2)CC1.O=C(O)C(F)(F)F	100%
CCNc1cc(C(=O)N[C@@H](Cc2ccccc2)[C@H](O)CNC(C)(C)Cc2cccc(OC)c2)cc(N2CCCC2=O)c1.O=CO	99%
Oc1c(C=Nn2cnnc2)sc2ccccc12	93%
CCCCNC(=O)c1[nH]c2c(NC(=O)COc3ccccc3)cccc2c1-c1cccc(NC(=O)C(N)CO)c1 (configuration not stated)	87%
COc1ccc(Cc2nc(/N=C(\N)Nc3ccccc3)ccc2OC)cc1	93%
O=C(O)C(F)(F)F.O=S(=O)(NCCN1CCCC1)c1cccc(-c2cccc(CNCCc3cccs3)c2)c1	100%
COc1ccc2ncc(Cl)c(CCN3C[C@H](CNCc4ccc5c(n4)NC(=O)CS5)[C@H](O)C3)c2n1.Cl	94%
N#Cc1cccc(C(=O)NC2CCN(c3ccnc(Nc4ccc(F)cc4)n3)C2)c1 (configuration not stated)	98%
C=CCN1CCC(N(Cc2cccc(Oc3ccccc3)c2)C(=O)C(c2ccccc2)c2ccccc2)CC1	87%
COc1ccc(N2C(=O)c3c(c4ccccc4n3C)C2c2ccccc2O)cc1 (configuration not stated)	96%
O=C(O)C(F)(F)F.OCCN1CCN(Cc2ccc(-c3ccc(-c4nc5ccccc5[nH]4)cc3)cc2)CC1	100%
CN(C)CCOc1cc(NC(=O)Nc2ccc(Oc3ccccc3)cc2)ccc1I.Cl	89%
CCCOc1cc(Cc2cnc(N)nc2N)cc(OC)c1OC	85%
CCC1CN(CCCn2c3ccccc3c3ccccc32)C(CC)CN1.Cl (configuration not stated)	89%
Cl.O=C(/C=C/c1ccc(F)cc1)NC1CCC(CCN2CCc3ccc(-n4cccn4)cc3CC2)CC1 (configuration not stated)	89%
Br.CC1(C)N=C(N)N=C(N)N1OCc1cccc2c1ccc1ccccc12	95%
CC(C)CNC(=O)c1cncc(-c2ccc(CNC3Cc4ccccc4C3)cc2)c1.O=C(O)C(F)(F)F	99%
